Among the data in PubChem BioAssay (NCATS) are Potency values, retold here.

Structures are written as SMILES. Inconclusive results are not listed. Active and inactive are the calls of the source. The call rests on the fitted dose curve; in most records, active means well fitted inhibition curve with a large enough effect; inconclusive means small, poorly fitted or top-dose-only effect; inactive means flat fitted curve, though single readings scatter.

Common to all, as to experiment: qHTS profiling for inhibitors of Plasmodium falciparum proliferation (AID 504749); further: nearly all actives have a fitted effect of over 60% in size
What all share (details): P. falciparum in erythrocytes, SYBR Green DNA, 72 h; series mostly up to 28.7 µM
In general terms: In qHTS, concentration-response curves come from the screen itself.

One assay has as its system CP291. In outline:
(§1)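 P. falciparum-infected erythrocytes (0.3% parasitemia, 2.5% hematocrit) incubated with compound 72 h at 37 C, 5% CO2. Parasite DNA detected by SYBR Green after lysis, overnight at room temperature; normalised to 0.29 uM artemisinin and DMSO.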

The test system of another assay is CP297. In outline: as §1
The test system of the next assay is CP305. In outline: as §1
For a further assay, the system named is CP315. In outline:
as §1

The subject of the next assay is CP325. In outline: as §1
A further assay concerns CP329. In outline: as §1
The next assay has as its system CP335. In outline: as §1
The next assay has as its system DFO2036. In outline:
as §1

Another assay has as its system DIV14. In outline: as §1
In a further assay the test system is DIV17. In outline: as §1
The test system of the next assay is DIV30. In outline: as §1
The subject of the next assay is Dd2. In outline:
as §1

Another assay relates to ECU. In outline: as §1
In a further assay the test system is FAB9. In outline: as §1
The test system of the next assay is GB4. In outline: as §1
The test system of a further assay is HB3. In outline: as §1
Another assay concerns ICS. In outline: as §1
The subject of a further assay is JCK. In outline: as §1
A further assay relates to N140. In outline:
as §1

The subject of another assay is P93_24. In outline:
as §1
Potency means the concentration at half of the fitted maximal effect.

Regarding `N[C@@H](Cc1cnc[nH]1)C(=O)O`, the Potency entry in the assay with CP291, in the assay on CP297, in the assay with CP305, with CP315, in the assay with CP325 and in the assay with CP329 was “inactive” each time. Also, the Potency entry in the assay with CP335, with DFO2036, in the assay on DIV14, with DIV17, in the assay with DIV30 and in the assay with Dd2 was “inactive” each time. The Potency result in the assay on ECU, with FAB9, with GB4, in the assay on HB3, in the assay with ICS and in the assay on JCK was “inactive” each time. The Potency result in the assay with N140 and with P93_24 was “inactive” each time.
As to `C[C@H]1[C@H](NC(=O)/C(=N/OC(C)(C)C(=O)O)c2csc(N)n2)C(=O)N1S(=O)(=O)O` (stereo in doubt), the Potency entry with CP291, in the assay with CP297, in the assay on CP305, in the assay on CP315, in the assay with CP325 and with CP329 was “inactive” in each case. The Potency result in the assay with CP335, with DFO2036, in the assay on DIV14, in the assay with DIV17, with DIV30 and with Dd2 was “inactive” each time. The Potency result in the assay on ECU, in the assay with FAB9, with GB4, in the assay on HB3, in the assay on ICS and with JCK was “inactive” each time. Moreover, the Potency entry in the assay with N140 and with P93_24 was “inactive” throughout.
Regarding `CC(C)(C(=O)c1cccnc1)c1cccnc1`, the Potency result with CP291, with CP297, in the assay with CP305, with CP315, in the assay on CP325 and in the assay on CP329 was “inactive” in each case. The Potency result in the assay on CP335, in the assay with DFO2036, with DIV14, in the assay on DIV17, with DIV30 and with Dd2 was “inactive” each time. Also, the Potency result in the assay on ECU, with FAB9, in the assay with GB4, in the assay with HB3, in the assay on ICS and with N140 was “inactive” throughout. Moreover, the Potency entry in the assay with P93_24 is “inactive”. Moreover, the Potency in the assay on JCK was 10 µM (active).
For the compound `Cc1cccn2c(=O)c(-c3nnn[nH]3)cnc12`, the Potency result in the assay with CP291, in the assay with CP297, in the assay with CP305, in the assay with CP315, with CP325 and in the assay on CP329 was “inactive” throughout. Further, the Potency entry with CP335, with DFO2036, in the assay on DIV14, with DIV17, in the assay on DIV30 and in the assay with Dd2 was “inactive” in each case. Further, the Potency result with ECU, in the assay with FAB9, with GB4, in the assay with HB3, with ICS and in the assay with JCK was “inactive” each time. Moreover, the Potency result in the assay with N140 and in the assay on P93_24 was “inactive” each time.
In the case of `COc1cc2c(cc1OC)C(C(C(=O)N(CCc1ccc(OC)c(OC)c1OC)CCc1ccc(OC)c(OC)c1OC)c1ccccc1)=NCC2` (stereo not drawn), the Potency is 15.1 µM (active) in the assay on CP291; 3.38 µM (active) in the assay on CP297; 15.1 µM (active) in the assay on CP305; 13.5 µM (active) in the assay on CP315; 16.9 µM (active) in the assay with CP325; 13.5 µM (active) with CP329. For the same compound, the Potency is 5.36 µM (active) with CP335; 1.35 µM (active) in the assay with DIV14; 1.35 µM (active) with DIV17; 1.35 µM (active) in the assay with DIV30; 3.98 µM (active) with Dd2; 2.24 µM (active) with ECU. Besides, the Potency in the assay with FAB9 is 11.2 µM (active); with GB4, 7.57 µM (active); in the assay with HB3, 5.01 µM (active); in the assay with ICS, 0.199 µM (active); in the assay on JCK it was 10 µM (active); in the assay with P93_24, 2.24 µM (active). In addition, the Potency entry in the assay with DFO2036 was “inactive”.
As for `C#C[C@]1(OC(C)=O)CC[C@H]2[C@@H]3CCC4=C[C@@H](OC(C)=O)CC[C@@H]4[C@H]3CC[C@@]21C`, the Potency entry in the assay on CP291, with CP297, in the assay on CP305, with CP315, in the assay with CP325 and with CP329 was “inactive” each time. Further, the Potency entry in the assay on CP335, in the assay with DFO2036, with DIV14, in the assay on DIV17, in the assay on DIV30 and in the assay with Dd2 was “inactive” each time. In addition, the Potency entry with ECU, in the assay on FAB9, in the assay on GB4, with HB3, in the assay with ICS and in the assay on JCK was “inactive” each time. In addition, the Potency entry with N140 and in the assay with P93_24 was “inactive” in each case.
With `CCOC(=O)OC(C)OC1=C(C(=O)Nc2ccccn2)N(C)S(=O)(=O)c2ccccc21` (stereo not drawn), the Potency entry in the assay on CP291, with CP297, in the assay with CP305, with CP315, with CP325 and in the assay on CP329 was “inactive” throughout. The Potency result with CP335, with DFO2036, in the assay on DIV14, in the assay on DIV17, with DIV30 and in the assay on Dd2 was “inactive” each time. Further, the Potency entry in the assay with ECU, in the assay on FAB9, in the assay with GB4, with HB3, with ICS and in the assay on JCK was “inactive” each time. In addition, the Potency result in the assay with N140 and with P93_24 was “inactive” each time.
As for `CCOC(=O)COc1ccc2c(C)c(CCN(CC)CC)c(=O)oc2c1Cl`, the Potency entry in the assay with CP291, with CP297, with CP305, with CP315, in the assay on CP325 and in the assay on CP329 was “inactive” in each case. In addition, the Potency result in the assay on CP335, in the assay on DFO2036, with DIV14, in the assay with DIV17, with DIV30 and in the assay with Dd2 was “inactive” each time. Besides, the Potency result in the assay on FAB9, in the assay on GB4, in the assay on HB3, with ICS, in the assay with JCK and with N140 was “inactive” each time. For the same compound, the Potency entry in the assay on P93_24 was “inactive”.
On to `CC(=O)OCC(=O)[C@@]1(OC(C)=O)[C@@H](C)C[C@H]2[C@@H]3C[C@H](F)C4=CC(=O)C=C[C@]4(C)[C@@]3(F)[C@@H](O)C[C@@]21C`, for which the Potency result in the assay with CP291, with CP297, in the assay on CP305, in the assay with CP315, in the assay on CP325 and with CP329 was “inactive” in each case. Further, the Potency result in the assay on CP335, with DFO2036, in the assay on DIV30, in the assay with Dd2, in the assay with ECU and in the assay with FAB9 was “inactive” each time. The Potency result in the assay on HB3 and in the assay on JCK was “inactive” throughout. Moreover, the Potency in the assay with ICS was 11.2 µM (active).
With `Cc1ccc(C(=O)C(C)CN2CCCCC2)cc1` (stereo not drawn), the Potency result in the assay with CP291, with CP297, in the assay on CP305, in the assay with CP315, in the assay on CP325 and in the assay with CP329 was “inactive” each time. In addition, the Potency entry in the assay on DFO2036, in the assay with DIV14, in the assay with Dd2, in the assay on FAB9 and in the assay on JCK was “inactive” in each case. For the same compound, the Potency was 13.5 µM (active) in the assay on GB4 and 3.98 µM (active) with ICS.
On to `CCCCCCCCCCCCCCCCCC(=O)OCC(O)CO` (stereo not drawn), for which the Potency entry in the assay with CP291, in the assay with CP297, in the assay on CP305, in the assay on CP315, in the assay with CP325 and in the assay on CP329 was “inactive” each time. Moreover, the Potency result with DFO2036, with DIV14, with DIV17, in the assay on Dd2, with ECU and in the assay with FAB9 was “inactive” throughout. The Potency result in the assay with GB4, with HB3, in the assay on ICS and in the assay with N140 was “inactive” in each case.
Turning to `CN1CCC[C@@H]1c1cccnc1`, the Potency result in the assay on CP291, with CP297, in the assay on CP305, in the assay with CP315, with CP325 and in the assay with CP329 was “inactive” throughout. The Potency result with CP335, in the assay on DFO2036, with DIV17, with DIV30, in the assay on Dd2 and in the assay on ECU was “inactive” each time. Further, the Potency result in the assay with FAB9, in the assay with GB4, in the assay with HB3, in the assay on ICS, in the assay with JCK and with N140 was “inactive” in each case. The Potency result in the assay on P93_24 is “inactive”.
Take `CC[N+](CC)(CCNC(=O)C(=O)NCC[N+](CC)(CC)Cc1ccccc1Cl)Cc1ccccc1Cl`: the Potency was 6.75 µM (active) in the assay on CP291; 2.69 µM (active) with CP297; 3.01 µM (active) in the assay on CP305; 3.79 µM (active) in the assay with CP315; 3.38 µM (active) in the assay with CP325; 2.39 µM (active) in the assay on CP329. In addition, the Potency in the assay with CP335 was 2.69 µM (active); with DFO2036, 1.78 µM (active); in the assay with DIV14 it was 4.26 µM (active); with DIV17, 4.78 µM (active); in the assay with DIV30, 6.01 µM (active); in the assay with Dd2, 2.51 µM (active). Moreover, the Potency in the assay on FAB9 is 1.12 µM (active); in the assay with GB4, 2.39 µM (active); in the assay with ICS, 1.58 µM (active); in the assay with JCK, 10 µM (active); in the assay on P93_24 it was 0.794 µM (active).
